High-throughput results (PubChem BioAssay)
ALOX12 inhib = qHTS Assay for Inhibitors of 12-hLO (12-human lipoxygenase); 150,000 tested, 0.12% active; AID 1452, 2008; purified 12-hLO, xylenol orange hydroperoxide absorbance; Potency, µM (titrated, usually from 57.1 µM), most hits filed as inhibitors; Polyunsaturated fatty acid lipoxygenase ALOX12 (Homo sapiens), P18054; active = well fitted inhibition curve with a large enough effect; inconclusive = small, poorly fitted or top-dose-only effect; also: nearly all actives have a fitted effect of over 55% in size
Target sequence (P18054 whole entry, looked up): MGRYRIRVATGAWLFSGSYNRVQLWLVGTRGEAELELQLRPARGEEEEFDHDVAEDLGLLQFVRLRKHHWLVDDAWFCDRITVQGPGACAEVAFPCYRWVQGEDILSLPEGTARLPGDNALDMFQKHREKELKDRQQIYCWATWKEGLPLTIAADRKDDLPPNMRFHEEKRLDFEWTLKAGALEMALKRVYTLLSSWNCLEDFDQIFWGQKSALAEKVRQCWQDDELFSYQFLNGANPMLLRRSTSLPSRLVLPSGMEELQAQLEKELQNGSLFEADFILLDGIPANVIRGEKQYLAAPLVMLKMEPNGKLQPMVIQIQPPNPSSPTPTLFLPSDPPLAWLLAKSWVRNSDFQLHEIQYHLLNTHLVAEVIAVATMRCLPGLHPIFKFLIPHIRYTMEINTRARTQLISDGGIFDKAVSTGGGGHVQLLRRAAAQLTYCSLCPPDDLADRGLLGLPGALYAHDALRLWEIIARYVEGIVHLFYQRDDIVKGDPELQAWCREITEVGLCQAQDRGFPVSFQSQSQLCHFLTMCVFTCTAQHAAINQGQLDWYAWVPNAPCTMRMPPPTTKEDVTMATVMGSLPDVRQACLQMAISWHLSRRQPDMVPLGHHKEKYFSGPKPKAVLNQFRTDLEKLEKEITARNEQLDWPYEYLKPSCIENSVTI
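150 nM 12hLO, 25 mM Hepes pH 7.0 + 0.01% Triton X-100; cpd preinc 15 min RT; 40 uM arachidonic acid, 30 min RT; Fe-XO 30 min; A573/A405 ratio as read-out.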
HPGD block = qHTS Assay for Inhibitors of HPGD (15-Hydroxyprostaglandin Dehydrogenase). 15-hydroxyprostaglandin dehydrogenase [NAD(+)] (Homo sapiens), P15428. purified HPGD, NADH fluorescence kinetic, PGE2 substrate. Potency, µM, hits mostly inhibitors. 150,000 tested, 4.3% active. AID 894, 2007
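NADH formation kinetics: reaction with 30 uM PGE2 and 1 mM NAD+ (final), 20 nM enzyme, Tris-HCl pH 8 with Tween 20, after 15 min compound preincubation at room temperature. Fluorescence change, last versus first of five reads.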
LMNA splice mod = qHTS Assay for Modulators of Lamin A Splicing. Potency, µM (titrated, usually from 46.1 µM), usual class: inhibitors. 200,000 tested, 0.01% active. HeLa LMNA splicing GFP/RFP minigene ratio, 48 h; active = well fitted inhibition curve with a large enough effect in the signal ratio, with a control signal flat, not every such curve was filed as active; inconclusive = small, poorly fitted or top-dose-only effect, or effect the other way, or a change in a side signal; the % refers to the signal ratio
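S3 HeLa cells stably expressing lamin A-EGFP splicing minigene plus DsRed2, 600 cells/well, 48 h compound exposure at 37C. Laser-scanning cytometry; analysed as GFP (500-530 nm)/RFP (575-640 nm) total intensity ratio; 0.5% DMSO vehicle.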
ALDH1A1 inh = qHTS Assay for Inhibitors of Aldehyde Dehydrogenase 1 (ALDH1A1); Potency, µM (doses to about 75.3 µM), most hits filed as inhibitors; 220,000 tested, 7.3% active; Purified ALDH1A1, NADH fluorescence, propionaldehyde substrate; AID 1030, 2008
PNC assembly inh = High Content Assay for Compounds that inhibit the Assembly of the Perinucleolar Compartment. PC3M PTB-GFP, PNC prevalence imaging, 16 h; hits give low values. activity change (PNC), negative = inhibition, % at 10 µM. 140,000 tested, 3.1% active. AID 2417, 2010;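 active = readout at or below -70, meaning at least 70% loss of cells showing the perinucleolar compartment, a nuclear body marking cancer cells; inconclusive = readout between -30 and a set limit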
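PC3M cells stably expressing PTB-GFP, 750–1000 cells/well, treated 16 h at 37 °C with compound (23 nl of library stock), in duplicate. After paraformaldehyde fixation and Hoechst stain, imaged at 20x; PNC prevalence scored by image analysis.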
Large screens that a line does not name were inactive. Most compounds without a hit are left out; they make up all but 10% or so of the library. Unless noted, calls follow the shape of the dose curve; as a rule, active = well fitted inhibition curve with a large enough effect (not every such curve was filed as active); inconclusive = small, poorly fitted or top-dose-only effect, or another doubt; inactive = no such curve, though single readings can be large or run the other way.

CCn1c(SCC(=O)N2CCCc3ccccc32)nnc1-c1ccco1	ALDH1A1 inh 22µM
CC(C)OC(=O)CC1C(=O)NCCN1C(=S)NC(=O)c1cccs1 (configuration not stated)	ALDH1A1 inh inconclusive (no result: ALOX12 inhib, HPGD block, PNC assembly inh)
Cc1ccc(NC(=S)NNc2ncc(C(F)(F)F)cc2Cl)c(C)c1	LMNA splice mod inconclusive, ALDH1A1 inh inconclusive
Cc1nnc(SCC(=O)Nc2sc3c(c2C#N)CCCCC3)n1N	ALDH1A1 inh 22µM
COc1cc(/C=C/C(=O)c2ccc(NS(=O)(=O)c3ccc(C)cc3)cc2)ccc1OC(F)F	HPGD block 16µM, LMNA splice mod inconclusive
COc1ccc2c(c1)C(=O)[C@@H](O)[C@H](c1ccc(OC)c(Br)c1)O2	HPGD block inconclusive, LMNA splice mod inconclusive, PNC assembly inh -115
COc1ccc(CCn2c(-c3ccco3)nc3ccccc3c2=O)cc1OC	LMNA splice mod inconclusive, PNC assembly inh inconclusive
Cc1ccccc1C(=O)Nc1c(C)nc2ccccn2c1=O	none (no result: ALOX12 inhib, HPGD block, ALDH1A1 inh, PNC assembly inh)
COc1ccc2[nH]c(=O)c(CN(Cc3nnnn3Cc3ccccc3)CC3CCCO3)cc2c1 (configuration not stated)	ALDH1A1 inh inconclusive
O=C(CCCC(=O)N(CC(=O)NC1CCCC1)C1CCCC1)Nc1ccccn1	LMNA splice mod inconclusive, ALDH1A1 inh inconclusive, PNC assembly inh -123
COc1ccc(-c2nc3ccccc3c(=O)n2CCOc2ccccc2C)cc1	LMNA splice mod inconclusive, ALDH1A1 inh inconclusive, PNC assembly inh -121
Cn1nc(-c2ccc(C(=O)Nc3ccc(F)cc3)cc2)c2ccccc2c1=O	ALDH1A1 inh inconclusive (no result: ALOX12 inhib, HPGD block, PNC assembly inh)
CC(=O)Nc1nc(C)c(-c2csc(Nc3cccc([N+](=O)[O-])c3)n2)s1	LMNA splice mod inconclusive
O=C(CCSc1ccccc1)NC1CCCC1	HPGD block 14.1µM
O=C(CN1CCOCC1)Nc1c2c(nc3ccccc13)N(Cc1ccccc1)CC2	HPGD block inconclusive, ALDH1A1 inh inconclusive, PNC assembly inh inconclusive
Cc1noc(C)c1-c1cncnc1NCc1cccnc1	ALDH1A1 inh 25µM (no result: ALOX12 inhib, HPGD block, PNC assembly inh)
Cc1ccc(S(=O)(=O)N2CCN(C(C)C(=O)Nc3ccccc3-c3ccccc3)CC2)cc1 (configuration not stated)	LMNA splice mod inconclusive, ALDH1A1 inh 7.9µM
O=S(=O)(NCCSc1ccc(Cl)cc1)c1ccc2c(c1)OCCO2	LMNA splice mod inconclusive, ALDH1A1 inh 14.1µM
CCOc1ccc(NC(=O)CSc2nc3cccnc3n2CCOC)cc1	ALDH1A1 inh 28.2µM
O=C(NCC1CCCO1)c1nc2c(nnn2Cc2ccccc2Cl)c(=O)[nH]1 (configuration not stated)	HPGD block 13µM
COC(=O)c1ccccc1NC(=O)Cn1cc(S(=O)(=O)Cc2ccccc2F)c2ccccc21	none (no result: ALOX12 inhib, HPGD block, ALDH1A1 inh, PNC assembly inh)
O=C(CN1CCN(c2ncc(C(F)(F)F)cc2Cl)CC1)N1CCN(c2ncc(C(F)(F)F)cc2Cl)CC1	ALDH1A1 inh 4µM
COCCCn1c(SCC(=O)Nc2ccc(C(=O)OC)cc2)nc2ccccc2c1=O	ALDH1A1 inh inconclusive, PNC assembly inh -116.8
N[C@H](C(=O)O)c1cccc(O)c1	none (no result: LMNA splice mod, PNC assembly inh)
C[C@@H](C(=O)NCc1cccc2ccccc12)[C@H]1C[C@]1(C)[C@H](NC(=O)OCc1ccccc1)c1ccccc1	HPGD block inconclusive, ALDH1A1 inh inconclusive (no result: LMNA splice mod, PNC assembly inh)
CCOC(=O)C1CCN(S(=O)(=O)c2ccc(OCC)cc2)CC1	none
CCCOc1ccc(C2C(=O)N(C3CCC(C)CC3)CC(=O)N2CCc2ccccc2)cc1OC (configuration not stated)	none (no result: ALOX12 inhib, HPGD block, ALDH1A1 inh, PNC assembly inh)
CCOc1ccc(NC(=O)CSc2nc3cccnc3n2CC)cc1	LMNA splice mod inconclusive
Cn1c(=O)c2c(nc(N3CCCCCC3)n2CCSc2nc3ccccc3o2)n(C)c1=O	ALDH1A1 inh 4.47µM, PNC assembly inh inconclusive
O=C(CN1CCN(c2ccc(O)cc2)CC1)Nc1cc(S(=O)(=O)N2CCCCC2)ccc1Cl	ALDH1A1 inh 24µM (no result: ALOX12 inhib, HPGD block, LMNA splice mod, PNC assembly inh)
COc1ccc(S(=O)(=O)Nc2nc3ccccc3s2)cc1	ALDH1A1 inh inconclusive
O=c1[nH]c(O)c(/C=C2\C=Nc3ccccc32)[nH]1	none (no result: ALOX12 inhib, HPGD block, LMNA splice mod, PNC assembly inh)
COc1ccc(NC(=O)c2csc(Cc3ccc(Cl)cc3)n2)cc1	none (no result: ALOX12 inhib, HPGD block, LMNA splice mod, PNC assembly inh)
CCSc1nnc(NC(=O)c2cccnc2Cl)s1	ALDH1A1 inh 25.1µM
COCCNC(=O)/C(C#N)=C/c1c(F)cccc1Cl	LMNA splice mod inconclusive (no result: ALOX12 inhib, HPGD block, PNC assembly inh)
CC1CCN(c2nc3c(c(=O)n(C)c(=O)n3C)n2CCSc2nc3ccccc3o2)CC1	PNC assembly inh inconclusive
CCOC(=O)CC(C(=O)OCC)C1CCCCC1=O (configuration not stated)	none (no result: ALOX12 inhib, LMNA splice mod, PNC assembly inh)
CCCCC#Cc1nc(N)c2ncn([C@@H]3O[C@H](C(=O)NCC)[C@@H](O)[C@H]3O)c2n1	ALDH1A1 inh 7.9µM (no result: ALOX12 inhib, PNC assembly inh)
O=S(=O)(NC1CCCC1)c1ccc(S(=O)(=O)NC2CCCC2)cc1	PNC assembly inh inconclusive
Fc1ccc(-c2c[nH]c(=S)n2Cc2ccccc2)cc1	ALDH1A1 inh 0.35µM (no result: ALOX12 inhib, HPGD block, PNC assembly inh)
CCCCS(=O)(=O)c1sc2nc(C)cc(C)c2c1N	HPGD block 2.8µM
CC(C)C(=O)Nc1ncc(C(F)(F)F)cc1Cl	none
COc1cccc(-n2nnc3c(=O)n(Cc4ccc(F)cc4)cnc32)c1	HPGD block 28µM
O=c1oc(-c2ccccc2)nc2sc3c(c12)CCCC3	HPGD block inconclusive, ALDH1A1 inh inconclusive
